Rows were chosen to be rich in hits. Some 3.1% of all compounds tested hit in one or more screens of this group.
VDR inhibitor: blocks the human vitamin D receptor; VDR-SRC2-3 peptide fluorescence polarization, 2 h; Potency, µM, for inactives: max response, negative = inhibition, most hits filed as inhibitors; 0.93% of 400,000 active; AID 504847; further: potency means the concentration at half of the fitted maximal effect
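Inhibition of the VDR/SRC2-3 peptide interaction is quantified by fluorescence polarization. Compounds (23 nl, pintool) incubate with the reagents for 2 hours at ambient room temperature.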
PLK1 PBD block: inhibitors of human PLK1 polo-box domain binding | Plk1 PBD binding of FITC phosphopeptide, fluorescence polarization | Potency, µM, inactives show max response, negative = inhibition, most hits filed as inhibitors | 2.8% of 360,000 active; further: potency means the concentration at half of the fitted maximal effect; series mostly up to about 57 µM; nearly all actives have a fitted effect of over 65% in size
Target sequence (P53350 whole entry, looked up, the tested form may be a part): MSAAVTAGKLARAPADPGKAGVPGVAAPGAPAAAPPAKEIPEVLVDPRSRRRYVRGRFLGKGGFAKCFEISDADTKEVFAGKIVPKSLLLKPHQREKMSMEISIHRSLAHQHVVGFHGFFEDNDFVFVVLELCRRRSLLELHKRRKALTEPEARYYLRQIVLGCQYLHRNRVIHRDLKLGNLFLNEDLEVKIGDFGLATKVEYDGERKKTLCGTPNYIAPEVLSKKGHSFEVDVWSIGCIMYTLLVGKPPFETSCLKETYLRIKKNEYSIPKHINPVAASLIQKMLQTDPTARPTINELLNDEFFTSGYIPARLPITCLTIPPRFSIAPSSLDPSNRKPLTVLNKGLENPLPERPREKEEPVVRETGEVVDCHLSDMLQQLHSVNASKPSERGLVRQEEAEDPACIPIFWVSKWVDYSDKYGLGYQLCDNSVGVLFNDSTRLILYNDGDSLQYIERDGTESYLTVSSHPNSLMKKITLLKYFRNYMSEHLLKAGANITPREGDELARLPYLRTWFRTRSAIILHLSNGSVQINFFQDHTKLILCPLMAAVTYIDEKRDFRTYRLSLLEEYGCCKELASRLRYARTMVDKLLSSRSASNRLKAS
GCN5L2 inh: inhibitors of human GCN5L2 histone acetyltransferase | Q92830 | GCN5L2 HAT assay, ThioGlo1 CoA-SH fluorescence | Potency, µM (titrated, usually from 58.9 µM), for the others: at the top dose activity change, negative = inhibition, usual class: inhibitors | 0.21% of 390,000 active | AID 504327; further: potency means the concentration at half of the fitted maximal effect
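Free CoA generated was detected with ThioGlo1 (50uM) fluorescence at Ex340nm/Em540nm, read immediately and after 20 min at room temperature. Enzyme, 20 nM in HEPES pH 7.5 buffer, saw compounds 15 min before adding 75uM H3(1-25) peptide and 70uM acetyl-CoA.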
GLS inhibitor: inhibitors of human glutaminase (GLS); O94925; GLS enzymatic activity, qHTS titration; Potency, µM (doses to about 45.5 µM), without a hit: top-dose activity change, negative = inhibition, hits mostly inhibitors; 0.21% of 410,000 active; further: potency means the concentration at half of the fitted maximal effect
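Human kidney-isoform GLS in 45 mM KH2PO4 pH 8.2, 0.02% Tween-20, with compound, started with 1mM L-Glutamine (added stock). Glutamate oxidase/HRP/Amplex red coupled fluorescence read at start and after 30 min at RT.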
PI4K2A block: blocks human PI4K2A kinase activity | 0.13% of 420,000 active | AID 1346378 | activity change, negative = inhibition, % at 76.9 µM | purified PI4K2A, ADP-Glo luminescence, 1 h; stronger effect = lower value | Q9BTU6; in the data active means activity change below about -50%; inconclusive means mostly about -30% to -49%;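 further: -100% = wells without enzyme as full effect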
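PI4K2A activity was measured by ADP-Glo luminescence: enzyme (4 ug/mL stock) and phosphatidylinositol (1.2 mM stock) in Tris pH 7.5/MgCl2/EGTA/Triton X-100 buffer were reacted with ATP (300 microM stock) for one hour at ambient temperature.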
TbPYK inh: Trypanosoma brucei pyruvate kinase inhibition, cherry-pick confirmation; 67% of 890 active; recombinant TbPYK, Kinase-Glo ATP luminescence; AID 720569; shares compounds with PLK1 PBD block; Potency, µM (series often up to 76.9 µM), inactives show at the top dose activity change, negative = inhibition, most hits filed as inhibitors; further: potency means the concentration at half of the fitted maximal effect; nearly all actives have a fitted effect of over 70% in size
TbPYK orthogonal: inhibits T. brucei pyruvate kinase in orthogonal ADP-Glo assay. recombinant TbPYK, ADP-Glo luminescence, 60 min. Potency, µM (titrated, usually from 76.9 µM), for the others: at the highest dose activity change, negative = inhibition, most hits filed as inhibitors. 62% of 890 active. shares compounds with PLK1 PBD block; further: potency means the concentration at half of the fitted maximal effect; nearly all actives have a fitted effect of over 75% in size
* = called active by the depositor; i = inactive; ? = inconclusive; . = no result given; [ ] = dose if it differs, or a comment. Unless noted, the call rests on the fitted dose curve; in most records, active means well fitted curve in the direction sought with a large enough effect; inconclusive means small, poorly fitted or top-dose-only effect, or another doubt; inactive means no such curve, though single readings can be large; an effect the other way counts as inactive or inconclusive. Unless noted, on the % scale 0 is the no-effect control and ±100 the full control effect.

SMILES	VDR inhibitor	PLK1 PBD block	GCN5L2 inh	GLS inhibitor	PI4K2A block	TbPYK inh	TbPYK orthogonal
CC1COC2(c3ccccc3Cl)c3cc(Cl)ccc3NC(=O)CN12 (centres undefined)	.	.	.	.	0.6	.	.
NC1CCc2cc(O)c(O)cc2C1 (centres undefined)	-7.3%	1.4%	-14.3%	?	-0.7	-94.8%	28.2µM*
C[C@]12CC[C@@H]3c4cc(O)c(O)cc4CC[C@H]3[C@@H]1CC[C@@H]2O	-16.9%	21.2µM*	-15.4%	8.91µM*	-2.5	2.24µM*	3.55µM*
C[C@]12CC[C@H]3[C@@H](CC[C@@]45O[C@@H]4C(=O)C(C#N)C[C@]35C)[C@@H]1CC[C@@H]2O (some centres undefined)	?	.	-1.2%	19.3%	.	.	.
CN(C)c1ccc(/C=C/C=C2/C(=O)NC(=O)N(c3ccccc3)C2=O)cc1	36.2%	?	-5.2%	-3.2%	-26.8	25.1µM*	6.9%
Cc1ccsc1/C=C1\C(=O)NC(=S)N(C)C1=O	?	2.99µM*	-3.8%	25.4%	-21.5	11.2µM*	17.8µM*
CCCCOc1ccc(C(C)=O)cc1Cc1c(O)[nH]c(=S)[nH]c1=O	?	?	?	1.6%	1.5	.	.
COC(=O)C(O)(c1ccc(N(C)C)cc1)C(F)(F)F (centres undefined)	-4.5%	-4.5%	-4.2%	16.1%	1.6	.	.
CC1OC(OC2C(O)CC(OC3C(O)CC(OC4CCC5(C)C(CCC6C5CCC5(C)C(C7=CC(=O)OC7)CCC65O)C4)OC3C)OC2C)CC(O)C1O (centres undefined)	10.4%	.	-21.3%	-3.0%	.	.	.
Oc1ccc2c3c1O[C@H]1c4c(c5ccccc5n4Cc4ccccc4)C[C@]4(O)[C@H](C2)N(CC2CC2)CC[C@@]314	?	.	-27.1%	.	.	.	.
CC(=O)Nc1ccc(C=C2C(=O)NC(=O)NC2=O)cc1	?	-29.2%	.	0.7%	-23.1	15.8µM*	17.8µM*
Nc1ccc([N+](=O)[O-])cc1O	.	.	.	41.5%[99.4 µM]	i	.	.
O=C(O)CCn1cc(C=C2C(=O)NC(=O)NC2=O)c(-c2cc3ccccc3oc2=O)n1	-9.2%	15µM*	-4.8%	0.0%	-14.9	11.2µM*	31.6µM*
COc1cc(O)c(C(=O)O)c(-c2cc(O)c(O)cc2C)c1	-21.4%	?	0.6%	?	-8.2	2µM*	10µM*
O=C1CC=C2C3CC4N(CCC45c4cc(O)c(O)cc4N1C25)CC3=CCBr (centres undefined)	10.2%	5.32µM*	.	24.2%	-15.2	7.94µM*	12.6µM*
C[C@]12CC[C@H]3[C@@H](CCC4=CC(=O)CC[C@@H]43)[C@@H]1CC[C@@H]2O	-17.3%	-15.2%	-3.7%	-12.2%	1.5	.	.
CCN(CC)c1ccc(C=C2C(=O)NC(=S)NC2=O)cc1	?	2.67µM*	-22.4%	?	-18.6	15.8µM*	14.1µM*
O=C(CCn1c(=O)oc2ccccc21)N1CCC2(CC1)OCCO2	7.5%	-5.5%	1.7%	-28.0%	2.0	3.1%	-8.0%
COc1cc(C=C2C(=O)NC(=O)NC2=O)cc(OC)c1OC	?	10.6µM*	-0.5%	-0.4%	-9.7	14.1µM*	28.2µM*
CCOC(=O)c1c(/N=C/c2c(O)n(-c3ccc(F)cc3)c(=S)[nH]c2=O)sc2c1CCCC2	-24.3%	-17.3%	2.2%	1.6%	-2.1	.	.
O=C1NC(=O)C(=Cc2ccc(N3CCOCC3)cc2)C(=O)N1	25.5%	9.47µM*	2.5%	-7.7%	-12.4	25.1µM*	?
O=C1NC(=O)C(=Cc2coc3ccc(O)cc3c2=O)C(=O)N1	?	26.7µM*	-2.3%	33.9%	?	14.1µM*	?
Cc1cc(C=C2C(=O)NC(=S)NC2=O)c(C)n1C1CCCC1	-20.6%	?	-5.7%	1.0%	-8.1	.	.
C[C@]12CC[C@@H]3c4ccc(O)c(O)c4CC[C@H]3[C@@H]1CC[C@@H]2O	-15.3%	?	-11.0%	?	-1.8	10µM*	10µM*
COc1ccc(OC)c(N2C(=O)NC(=O)/C(=C/c3ccc([N+](=O)[O-])s3)C2=O)c1	?	4.74µM*	-29.6%	-37.7%	-16.0	4.47µM*	7.08µM*
SMILES	VDR inhibitor	PLK1 PBD block	GCN5L2 inh	GLS inhibitor	PI4K2A block	TbPYK inh	TbPYK orthogonal
O=C(N/N=C/c1c(O)n(C2CC2)c(=S)[nH]c1=O)c1ccccc1O	-3.3%	-2.1%	0.5%	?	10.4	.	.
O=C(CN1CCOCC1)c1ccc2cc[nH]c2c1	-3.8%	-14.8%	-2.2%	-6.6%	0.3	.	.
C[C@@H]1O[C@@H](O[C@@H]2C=C3CC[C@@H]4[C@H](CC[C@]5(C)[C@@H](c6ccc(=O)oc6)CC[C@]45O)[C@@]3(C)CC2)[C@H](O)[C@H](O)[C@H]1O	.	.	.	.	4.1	.	.
O=C(O)Cc1ccccc1	8.8%	.	-1.8%	-16.0%	1.4	.	.
O=C1NC(=S)N(C2CC2)C(=O)/C1=C/c1ccc2c(c1)CCN2CCCCl	-16.8%	1.5µM*	-11.0%	-2.9%	-26.5	6.31µM*	?
C[N+]12CCC(CC1)C(=C(c1ccccc1)c1ccccc1)C2	-1.3%	-16.3%	-4.4%	8.2%	-1.7	25.1µM*	39.8µM*
COc1ccc(/C=C2\C(=O)NC(=S)N(C)C2=O)cc1C	44.7µM*	1.19µM*	-2.5%	134.7%	?	?	?
CN1C(=O)/C(=C\c2ccc(N3CCCCC3)o2)C(=O)NC1=S	-0.6%	68.2%	-2.3%	-1.4%	0.8	.	.
Cc1ccc(-n2c(O)c(/C=N/N3CCCCCC3)c(=O)[nH]c2=O)cc1C	11.1%	-3.7%	-2.9%	0.0%	-0.8	.	.
CC(=O)Oc1ccc(Cl)c2cccnc12	3.5%	.	-9.0%	.	.	.	.
c1cnc(N2CC3(CCNCC3)C2)nc1	-14.0%	.	-21.7%	.	.	.	.
O=C1NC(=O)C(=Cc2cccc(OCCOc3ccccc3)c2)C(=O)N1	?	2.67µM*	-2.3%	?	-26.0	?	?
Cn1cc(C(=O)OCC(=O)Nc2ccccc2)c2ccccc21	5.5%	-3.1%	-5.3%	-6.6%	-3.8	.	.
O=c1[nH]c2cc(Cl)ccc2n1C1CCNCC1	.	.	.	.	-1.1	.	.
O=c1[nH]c(=S)n(Cc2ccco2)c(O)c1C=NCc1cccs1	1.4%	-26.0%	-8.7%[0.501 µM]	14.8%	-56.6*	?	-28.8%
c1ccc2c(c1)Sc1ccccc1N2C[C@H]1CN2CCC1CC2	.	.	.	-4.9%	.	.	.
CCOC(=O)C1C(C=C(C)C)C1(C)C (centres undefined)	-0.1%	.	-7.4%	.	.	.	.
Cc1cc(N2CCCCC2)ccc1C=C1C(=O)N(C)C(=S)N(C)C1=O	?	3.36µM*	-21.2%	-13.2%	-4.3	20µM*	?
O=c1c2ccccc2[se]n1-c1ccccc1	7.08µM*	2.99µM*	0.398µM*	6.31µM*	1.0	8.91µM*	6.31µM*
O=C1NC(=O)C(=Cc2c(Cl)cccc2Cl)C(=O)N1	?	4.74µM*	.	-3.3%	-11.2	25.1µM*	35.5µM*
CCN1C(=O)/C(=C/c2ccc3c(c2)CCN3CCCCl)C(=O)NC1=S	-4.6%	1.5µM*	?	1.3%	-23.1	?	?
CCCCCCCCc1ccc(O)cc1	-6.8%	-10.0%	-5.6%	7.8%	1.8	.	.
